The source of these data is PubChem BioAssay (Tox21).

Results filed as inconclusive are left out. Entries that show only a call come without a potency. More than one record can exist for a structure, and the calls need not agree. Active and inactive are the calls of the source. Calls come from the whole dose curve; as a rule, active = well fitted inhibition curve with a large enough effect in the repeat runs; inconclusive = weak or mixed curves; inactive = no such curve, though single readings can be large or run the other way.
Potency is the fitted concentration of half-maximal effect.

In the experiment the target is Estrogen receptor (Homo sapiens) (UniProt P03372). Description: qHTS assay to identify small molecule antagonists of the estrogen receptor alpha (ER-alpha) signaling pathway using the BG1 cell line in the presence of 0.1 nM 17-beta-estradiol (AID 1259244). Note: nearly all actives have a fitted effect of over 50% in size. The settings on record: VM7Luc4E2 (BG1) ERE-luciferase, antagonist mode, 0.1 nM E2, 22 h; series mostly up to 92.4 µM; activity change, negative = inhibition: at the top concentration. The text has this: National Center for Advancing Translational Sciences [NCATS]
Estrogen receptor (Homo sapiens), sequence (P03372 whole entry, looked up): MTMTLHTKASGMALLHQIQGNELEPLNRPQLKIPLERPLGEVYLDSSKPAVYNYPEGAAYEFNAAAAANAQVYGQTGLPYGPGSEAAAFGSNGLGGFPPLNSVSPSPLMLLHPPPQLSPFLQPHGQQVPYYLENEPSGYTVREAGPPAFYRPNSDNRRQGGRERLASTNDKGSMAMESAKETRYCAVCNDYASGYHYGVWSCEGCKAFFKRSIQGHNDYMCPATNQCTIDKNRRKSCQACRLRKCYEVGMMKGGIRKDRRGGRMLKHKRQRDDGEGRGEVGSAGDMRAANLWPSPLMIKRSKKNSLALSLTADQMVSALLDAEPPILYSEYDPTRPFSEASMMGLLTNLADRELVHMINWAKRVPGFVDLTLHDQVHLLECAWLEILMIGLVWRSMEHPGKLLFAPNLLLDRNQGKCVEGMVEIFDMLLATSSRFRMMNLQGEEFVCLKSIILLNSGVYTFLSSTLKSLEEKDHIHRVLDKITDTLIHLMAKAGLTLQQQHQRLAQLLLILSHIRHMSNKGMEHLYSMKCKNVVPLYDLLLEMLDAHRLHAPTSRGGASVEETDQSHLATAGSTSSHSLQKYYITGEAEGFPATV
NIH Chemical Genomics Center [NCGC]
U.S. Environmental Protection Agency [EPA]
National Institutes of Environmental Health Sciences [NIEHS]
National Toxicology Program [NTP]
U.S. Food and Drug Administration [FDA]
Estrogen receptor (ER), a member of the nuclear hormone receptor plays an important role in development, metabolic homeostasis and reproduction. Two subtypes of ER, ER-alpha and ER-beta, have similar expression patterns with some uniqueness in both types. Endocrine disrupting chemicals (EDCs) and their interactions with steroid hormone receptors like ER causes disruption of normal endocrine function. Therefore, it is important to understand the effect of environmental chemicals in ER signaling pathway. For identifying ER antagonists, VM7Luc4E2 cell line was used to screen against Tox21 compound libraries.
VM7Luc4E2 cell line (provided by Denison MS, University of California) endogenously express full-length ER-alpha and is stably transfected with a plasmid containing four estrogen responsive elements (ERE) upstream of a luciferase reporter gene. The current screening for identification of ER-alpha inhibitors against Tox21 compound libraries used lower concentration (0.1 nM) of 17beta-Estradiol as a stimulator.
Tox21 Assay Protocol Summary:
VM7Luc4E2 cells were cultured in phenol red free assay medium containing 10% charcoal stripped FBS for 5 days prior to the assay. The cells were dispensed at 4,000 cells/well in 4 uL of assay medium into white wall/solid-bottom 1536-well plates (Corning Life Sciences, Corning, NY) using a Multidrop Combi (ThermoFisher Scientific, Waltham, MA) dispenser. After the assay plates were incubated at 37C and 5% CO2 for 24 hr, 23 nL of compounds dissolved in DMSO, positive controls or DMSO only was transferred to the assay plates by a Pintool station (Kalypsys, San Diego, CA). The transfer of compounds was followed by the addition of 1 uL of 0.1 nM (final concentration) agonist (17beta-Estradiol)/assay medium using a Flying Reagent Dispenser (FRD, Aurora Discovery, San Diego, CA). The plates were incubated at 37C and 5% CO2 for 22 hr. For luciferase reporter gene assay, 4 uL of ONE-Glo reagent (Promega Corporation, Madison, WI) was added to each well using the FRD and after 30 min incubation at room temperature luminescence intensity was measured using ViewLux plate reader (PerkinElmer, Shelton, CT).
On the technique in general: In qHTS, concentration-response curves come from the screen itself.
Turning to `CC(O)COCC(C)O` (stereo not given), the Potency result was “inactive”.
Same read-out and setting: under `CC1=CCC2CC1C2(C)C` (stereo not given) stands “inactive”; under `CC(C)c1ccc(S(=O)(=O)O)cc1`, “inactive”; under `CCCCCOC(C)=O`, “inactive”.
Still for that read-out and setting: the same measure for `COc1ccc(Nc2ccccc2)c(C)c1`: “inactive”.
Consider `C#C[C@]1(O)CC[C@H]2[C@@H]3CCC4=CC(=O)CC[C@@H]4[C@H]3CC[C@@]21C`, for which the “activity change, negative = inhibition” value was -11.1% [at 42.5 µM] (inactive).
In the case of `C#CCN(C)Cc1ccccc1`, the Potency result was “inactive”.
Same read-out and setting: the same measure for `OC[C@H]1O[C@@](CO)(O[C@H]2O[C@H](CO)[C@@H](O)[C@H](O)[C@H]2O)[C@@H](O)[C@@H]1O`: “inactive”; for `C=C(C)C(=O)O[C@H]1C[C@@H]2CC[C@@]1(C)C2(C)C`: 2.71 µM (active) and inactive.
As to `O=C(O)c1cc(=O)c2c(OCC(O)COc3cccc4oc(C(=O)O)cc(=O)c34)cccc2o1`, the Potency entry is “inactive”.
On the same count and under the same terms, the same measure for `CCCCCCCC(=O)OC`: “inactive”.
Still for that read-out and setting: the same measure for `O=C=NCCCCCCN=C=O`: “inactive”; for `CCCCCC1=CCCC1=O`: “inactive”; for `O=C(O)c1ccccc1C(c1ccc(O)cc1)c1ccc(O)cc1`: “inactive”.
`Cc1cccc(O)c1`: the Potency entry is “inactive”.
On the same count and under the same terms, the same measure for `Cc1cnc(C(=O)NCCc2ccc(S(=O)(=O)NC(=O)NC3CCCCC3)cc2)cn1`: “inactive”.
On the same count and under the same terms, the same measure for `CC(=O)OCC(=O)[C@@]12N=C(C)O[C@@H]1C[C@H]1[C@@H]3CCC4=CC(=O)C=C[C@]4(C)[C@H]3[C@@H](O)C[C@@]12C`: “inactive”.
On to `CCCCN(CCCC)CCCC`, for which the Potency entry was “inactive”.
Still for that read-out and setting: under `CCc1ccc(CCOc2ccc(CC3SC(=O)NC3=O)cc2)nc1` (stereo not given) stands 54.5 µM (active) and inactive.
In the case of `CC(=O)Nc1ccccc1`, the “activity change, negative = inhibition” value was 9.76% [at 42.5 µM] (inactive).
Take `O=C(O)CC(C(=O)O)C(CC(=O)O)C(=O)O` (stereo not given): the Potency entry is “inactive”.
Take `O=S(=O)(O)c1ccc2ccccc2c1`: the Potency entry is “inactive”.
For `COS(C)(=O)=O`, the Potency result was “inactive”.
On the same count and under the same terms, the same measure for `CC(C)(N)CO`: “inactive”; for `OCc1cccnc1`: “inactive”.
Still for that read-out and setting: the same measure for `FC(F)(F)c1ccc(Cl)c(Cl)c1`: “inactive”; for `C/C=C1/CC2C=CC1C2` (stereo not given): “inactive”; for `c1ccc2scnc2c1`: “inactive”.
Still for that read-out and setting: the same measure for `COc1ccc(NC(C)=O)cc1N`: “inactive”; for `CC[C@H](C)C(=O)O[C@H]1C[C@@H](C)C=C2C=C[C@H](C)[C@H](CC[C@@H]3C[C@@H](O)CC(=O)O3)[C@H]21`: “inactive”; for `O=C(O)c1ccc2c(c1)C(=O)OC2=O`: “inactive”.
In the case of `c1ccc2c(c1)ccc1ccccc12`, the Potency entry was “inactive”.
Turning to `CC(c1cc2ccccc2s1)N(O)C(N)=O` (stereo not given), the Potency entry was “inactive”.
For `O=C(O)CCCC[C@@H]1SC[C@@H]2NC(=O)N[C@@H]21`, the Potency result is “inactive”.
The same measure, in the same setting: under `O=c1[nH]c(=O)n([C@H]2C[C@H](O)[C@@H](CO)O2)cc1Br` stands “inactive”; under `C=C(C)C(=O)Nc1ccc(Cl)c(Cl)c1`, 69.3 µM (active); under `c1ccc(OCCOc2ccccc2)cc1`, “inactive”.
The same measure, in the same setting: under `OCCOCCOCCO` stands “inactive”.
Regarding `CCOC(=O)NNc1nncc2ccccc12`, the Potency result is “inactive”.
On the same count and under the same terms, the same measure for `CN(C)CCCN`: “inactive”.
